This passage reports outcome and AC50 results from PubChem BioAssay (EPA / NIEHS).

Read-out in test [1]: Interleukin-6 (IL6), IL6 (gene 3569)
The test can be described thus: BSK_CASM3C_IL6: BioMAP Diversity Plus: CASM3C Assay for Interleukin-6 (IL6) Biomarker Activity for (AID 2283040). Particulars: primary human coronary artery smooth muscle cells; actives raise or lower the signal.

Read-out in test [2]: Tissue plasminogen activator (tPA), PLAT (gene 5327)
Kind of test: BSK_BE3C_tPA: BioMAP Diversity Plus: BE3C Assay for Tissue plasminogen activator (tPA) Biomarker Activity (AID 2283041).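 On outcome: tPA level quantified by ELISA one day after compound addition.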 Particulars: primary human bronchial epithelial cells; actives raise or lower the signal. A digest of the protocol: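 Primary human bronchial epithelial cells in the BE3C system, exposed to compound for 24 h. tPA was quantified by ELISA; DMSO served as baseline, with gain or loss of signal fitted. Cytotoxicity checked in parallel cultures by SRB total-protein staining.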

Read-out in test [3]: Interleukin-8 (IL8), CXCL8 (gene 3576)
Kind of test: BSK_CASM3C_IL8: BioMAP Diversity Plus: CASM3C Assay for Interleukin-8 (IL8) Biomarker Activity (AID 2283042).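 Further: IL-8 protein level quantified by ELISA.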 As to conditions: primary human coronary artery smooth muscle cells; actives raise or lower the signal.

Read-out in test [4]: Human Leukocyte Antigen - DR isotype (HLADR), HLA-DRA (gene 3122)
The test can be described thus: BSK_CASM3C_HLADR: BioMAP Diversity Plus: CASM3C Assay for Human Leukocyte Antigen - DR isotype (HLADR) Biomarker Activity (AID 2283043).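 Further: cell-surface HLA-DR protein level quantified by ELISA.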 As to conditions: primary human coronary artery smooth muscle cells; actives raise or lower the signal.

Read-out in test [5]: Low-density lipoprotein receptor (LDLR), LDLR (gene 3949)
The test can be described thus: BSK_CASM3C_LDLR: BioMAP Diversity Plus: CASM3C Assay for Low-density lipoprotein receptor (LDLR) Biomarker Activity (AID 2283045).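 Further: LDLR protein level on the cell surface quantified by ELISA.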 Particulars: primary human coronary artery smooth muscle cells; actives raise or lower the signal.

Read-out in test [6]: Monocyte Chemoattractant Protein-1 (MCP1), CCL2 (gene 6347)
The test can be described thus: BSK_CASM3C_MCP1: BioMAP Diversity Plus: CASM3C Assay for Monocyte Chemoattractant Protein-1 (MCP1) Biomarker Activity (AID 2283046).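 Further: MCP-1 level quantified by ELISA 24 h after dosing.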 As to conditions: primary human coronary artery smooth muscle cells; actives raise or lower the signal.

Test [7] can be described thus: BSK_CASM3C_Proliferation: Cell Proliferation Assessment in the BioMAP Diversity Plus: CASM3C Assay (AID 2283047).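 Further: sulforhodamine B total protein stain as relative cell number at 560 nm; sub-confluent cells exposed 48 h before staining; fitted both ways against DMSO so gain or loss of cell number.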 As to conditions: primary human coronary artery smooth muscle cells.
Read-out in test [8]: Monokine induced gamma interferon (MIG), CXCL9 (gene 4283)
The test can be described thus: BSK_CASM3C_MIG: BioMAP Diversity Plus: CASM3C Assay for Monokine induced gamma interferon (MIG) Biomarker Activity (AID 2283048).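 Further: MIG protein level measured by ELISA.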 Particulars: primary human coronary artery smooth muscle cells; actives raise or lower the signal.

Read-out in test [9]: serum amyloid A (SAA), SAA1 (gene 6288)
Kind of test: BSK_CASM3C_SAA: BioMAP Diversity Plus: CASM3C Assay for serum amyloid A (SAA) Biomarker Activity (AID 2283049).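 Further: SAA protein level quantified by ELISA.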 As to conditions: primary human coronary artery smooth muscle cells; actives raise or lower the signal.

Test [10] can be described thus: BSK_CASM3C_SRB: Viability Assessment in the BioMAP Diversity Plus: CASM3C Assay (AID 2283050). Particulars: primary human coronary artery smooth muscle cells.
Read-out in test [11]: Thrombomodulin, THBD (gene 7056)
Kind of test: BSK_CASM3C_Thrombomodulin: BioMAP Diversity Plus: CASM3C Assay for Thrombomodulin Biomarker Activity (AID 2283051).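 Further: thrombomodulin protein level measured by ELISA 24 h after dosing.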 As to conditions: primary human coronary artery smooth muscle cells; actives raise or lower the signal.

Read-out in test [12]: Tissue Factor, F3 (gene 2152)
The test can be described thus: BSK_CASM3C_TissueFactor: BioMAP Diversity Plus: CASM3C Assay for Tissue Factor Biomarker Activity (AID 2283052).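 Further: cell surface tissue factor protein level read by ELISA.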 Particulars: primary human coronary artery smooth muscle cells; actives raise or lower the signal.

Read-out in test [13]: Interferon-gamma inducible Protein 10 (IP10), CXCL10 (gene 3627)
The test can be described thus: BSK_hDFCGF_IP10: BioMAP Diversity Plus: hDFCGF Assay for Interferon-gamma inducible Protein 10 (IP10) Biomarker Activity (AID 2283053). As to conditions: primary human foreskin fibroblasts; actives raise or lower the signal. A digest of the protocol:
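Primary human foreskin fibroblasts exposed to chemicals for 24 h. IP-10 measured by ELISA; changes fitted bidirectionally against DMSO baseline.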

Read-out in test [14]: Urokinase-type plasminogen activator receptor (uPAR), PLAUR (gene 5329)
Kind of test: BSK_CASM3C_uPAR: BioMAP Diversity Plus: CASM3C Assay for Urokinase-type plasminogen activator receptor (uPAR) Biomarker Activity (AID 2283054).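 Further: cell-surface uPAR protein level quantified by ELISA.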 Particulars: primary human coronary artery smooth muscle cells; actives raise or lower the signal.

Read-out in test [15]: Vascular cell adhesion molecule 1 (VCAM1), VCAM1 (gene 7412)
Kind of test: BSK_CASM3C_VCAM1: BioMAP Diversity Plus: CASM3C Assay for Vascular cell adhesion molecule 1 (VCAM1) Biomarker Activity (AID 2283055).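 Further: VCAM-1 protein level quantified by ELISA on the cells.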 As to conditions: primary human coronary artery smooth muscle cells; actives raise or lower the signal.

Read-out in test [16]: Collagen III, COL3A1 (gene 1281)
The test can be described thus: BSK_hDFCGF_CollagenIII: BioMAP Diversity Plus: hDFCGF Assay for Collagen III Biomarker Activity (AID 2283056). As to conditions: primary human foreskin fibroblasts; actives raise or lower the signal. The gist of the method:
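Human foreskin primary fibroblasts were exposed to test chemicals for 24 h, after which collagen III was quantified by ELISA. Activity was fitted bidirectionally against DMSO as negative control and baseline.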

Read-out in test [17]: Epidermal growth factor receptor (EGFR), EGFR (gene 1956)
The test can be described thus: BSK_hDFCGF_EGFR: BioMAP Diversity Plus: hDFCGF Assay for Epidermal growth factor receptor (EGFR) Biomarker Activity (AID 2283057). Particulars: primary human foreskin fibroblasts; actives raise or lower the signal. The gist of the method: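 Primary human foreskin fibroblasts (hDFCGF system), sampled 24 h after dosing; EGFR quantified by ELISA. Bidirectional fit relative to DMSO baseline; SRB total-protein staining in parallel cultures for cytotoxicity.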

Read-out in test [18]: Interleukin-8 (IL8), CXCL8 (gene 3576)
Kind of test: BSK_hDFCGF_IL8: BioMAP Diversity Plus: hDFCGF Assay for Interleukin-8 (IL8) Biomarker Activity (AID 2283058). Particulars: primary human foreskin fibroblasts; actives raise or lower the signal. The gist of the method: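 hDFCGF human dermal fibroblasts; 24 h chemical exposure; IL-8 by ELISA; bidirectional curve fit vs DMSO baseline; gain or loss of signal scored.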

Read-out in test [19]: Macrophage colony-stimulating factor (MCSF), CSF1 (gene 1435)
The test can be described thus: BSK_CASM3C_MCSF: BioMAP Diversity Plus: CASM3C Assay for Macrophage colony-stimulating factor (MCSF) Biomarker Activity (AID 2283044).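 Further: M-CSF protein amount quantified by ELISA after 24 h exposure.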 Particulars: primary human coronary artery smooth muscle cells; actives raise or lower the signal.

Test [20] is described as follows: BSK_hDFCGF_Proliferation: Cell Proliferation Assessment in the BioMAP Diversity Plus: hDFCGF Assay (AID 2283059).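 Further: curves fitted for both rise and fall of signal versus DMSO baseline.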 As to conditions: primary human foreskin fibroblasts. The gist of the method: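 This proliferation readout used SRB total-protein staining of human foreskin fibroblasts […], normalized to DMSO with bidirectional curve fitting.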

The source made the active and inactive calls. How the source made its calls: active means hit-call score of the fitted dose curve at least 0.9, where 1 is the maximum; inactive means score below 0.9.

With `CN(C)CCOC(c1ccccc1)c1ccccc1`, the result in test [1], in test [2], in [3], in [4], in test [5] and in test [6] was inactive. The outcome in test [7], in [8], in test [9], in test [10], in [11] and in [12] was inactive. The outcome in [14], in test [15], in [16], in [17] and in test [18] was inactive. The AC50 in test [13] is 33.6 µM (active).
In the case of `Cc1ccc(C(=O)c2ccccc2)cc1`, the result in [1], in test [2], in [19], in test [5], in [6] and in [7] was inactive. In addition, the result in test [8], in [9], in test [10], in [11], in [12] and in test [14] was inactive. The result in test [15], in test [17] and in test [18] was inactive. Further, the AC50 was 0.0224 µM (active) in test [3]; 3.97 µM (active) in [4]; 33.1 µM (active) in [13]; 33.8 µM (active) in test [16]; 32.4 µM (active) in [20].
In the case of `O=C(O)CCC(F)(F)C(F)(F)C(F)(F)C(F)(F)C(F)(F)F`, the result in test [1], in test [2], in [3], in test [4], in [19] and in test [5] was inactive. Also, the outcome in test [6], in test [7], in test [8], in test [9], in test [10] and in [11] was inactive. For the same compound, the result in test [12], in test [13], in [14], in [15], in test [16] and in test [17] was inactive. Further, the result in test [18] and in test [20] was inactive.
`C=CC(=C)CC/C=C(\C)CCC=C(C)C`: the result in test [1], in test [2], in test [3], in test [4], in test [19] and in test [5] was inactive. Besides, the result in test [6], in test [7], in test [8], in test [9], in test [10] and in [11] was inactive. For the same compound, the result in test [12], in [13], in [14], in test [15], in test [17] and in test [18] was inactive. For the same compound, the AC50 was 3.62 µM (active) in [16] and 6.49 µM (active) in [20].
On to `Cc1[nH]nc2c1N=C(c1ccccc1Cl)c1cc([N+](=O)[O-])ccc1N2`, for which the result in [1], in test [3], in test [5], in [6], in [10] and in test [11] was inactive. The result in test [12], in [13], in [14], in [16] and in [18] was inactive. Also, the AC50 in test [2] was 20 µM (active); in [4], 8.7 µM (active); in test [19], 0.581 µM (active); in test [7], 0.807 µM (active); in test [8], 7.47 µM (active); in test [9], 0.641 µM (active). Also, the figures for the concentration at half-maximal activity (AC50) in test [15], in [17] and in test [20] were 9.37 µM (active), 20 µM (active) and 0.187 µM (active), respectively.
